Results: PubChem BioAssay (EPA / NIEHS)
Records with an inconclusive call do not appear. Activity calls are given as the source filed them. How the source made its calls: active means hit-call score of the fitted dose curve at least 0.9, where 1 is the maximum; inconclusive means response in the unintended direction; inactive means score below 0.9.

test system: not listed separately; assay: TOX21_p53_BLA_p2_viability: Viability Assessment in the Tox21 HCT-116 p53 Agonism Beta-lactamase Assay, Phase 2 (AID 2283591);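 further: compound exposure lasted 16 h at 37 °C; actives lower the ATP signal meaning cytotoxicity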
Outline: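 HCT-116 p53-bla cells (4000/well) rested 5 h at 37C, then received compounds in DMSO (217-fold dilution) for 16 h at 37C, 5% CO2. After the CCF4 read, CellTiter-Glo was added; ATP luminescence was read after 30 min at room temperature.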

SMILES | outcome | AC50
O=[N+]([O-])c1ccc(/C=N\O)o1 | inactive | –
NCCS | inactive | –
O=C(O)CONC(=O)c1ccccc1 | inactive | –
COc1cc2nc(N3CCN(C(=O)C4COc5ccccc5O4)CC3)nc(N)c2cc1OC (stereo unspecified) | inactive | –
CC(=O)OC[C@H]1O[C@@H](O[C@H]2[C@H](O)[C@@H](OC(=O)c3ccccc3C(=O)O)[C@H](O)O[C@@H]2COC(C)=O)[C@H](O)[C@@H](OC(=O)c2ccccc2C(=O)O)[C@@H]1O | inactive | –
CN(C)CCc1c[nH]c2ccc(Cn3cncn3)cc12 | inactive | –
C[N+](C)(C)CCCCCCCCCC[N+](C)(C)C | inactive | –
CCCCOC(=O)CO | inactive | –
CCC(C)(C)OC(=O)N[C@@H](Cc1c[nH]c2ccccc12)C(=O)N[C@@H](CCSC)C(=O)N[C@@H](CC(=O)O)C(=O)N[C@@H](Cc1ccccc1)C(N)=O | inactive | –
CC(C)N=c1cc2n(-c3ccc(Cl)cc3)c3ccccc3nc-2cc1Nc1ccc(Cl)cc1 | inactive | –
Cc1cccc(C)c1NC(=O)c1cc(S(N)(=O)=O)c(Cl)cc1O | inactive | –
CC(C)C(=O)OC(=O)C(C)C | inactive | –
CC(C)(C)CC(C)(C)c1cc(Cc2cc(C(C)(C)CC(C)(C)C)cc(-n3nc4ccccc4n3)c2O)c(O)c(-n2nc3ccccc3n2)c1 | inactive | –
CCN(CC)CCNC(=O)c1cc(Br)c(N)cc1OC | inactive | –
CCC(C)C(C(=O)OCC[N+](C)(CC)CC)c1ccccc1 (stereo unspecified) | inactive | –
O=C(O)c1cc(=O)c2ccccc2o1 | inactive | –
O=c1[nH]cnc2nc[nH]c12 | inactive | –
CC(C)(C)NC[C@H](O)COc1cccc2c1CCCC2=O | inactive | –
CN1CCN(CC(=O)N2c3ccccc3C(=O)Nc3cccnc32)CC1 | inactive | –
CN1CCN(CCCN2c3ccccc3Sc3ccc(C(F)(F)F)cc32)CC1 | – | 36.4 µM (active)
CCNC(=O)/C=C/c1cccc(Br)c1 | inactive | –

biological target: Cellular tumor antigen p53 (Homo sapiens) (UniProt P04637); assay: TOX21_p53_BLA_p2_ratio: Tox21 HCT-116 p53 Agonism Beta-lactamase Assay, Ratio, Phase 2 (AID 2283592)
Sequence (P04637 whole entry, looked up): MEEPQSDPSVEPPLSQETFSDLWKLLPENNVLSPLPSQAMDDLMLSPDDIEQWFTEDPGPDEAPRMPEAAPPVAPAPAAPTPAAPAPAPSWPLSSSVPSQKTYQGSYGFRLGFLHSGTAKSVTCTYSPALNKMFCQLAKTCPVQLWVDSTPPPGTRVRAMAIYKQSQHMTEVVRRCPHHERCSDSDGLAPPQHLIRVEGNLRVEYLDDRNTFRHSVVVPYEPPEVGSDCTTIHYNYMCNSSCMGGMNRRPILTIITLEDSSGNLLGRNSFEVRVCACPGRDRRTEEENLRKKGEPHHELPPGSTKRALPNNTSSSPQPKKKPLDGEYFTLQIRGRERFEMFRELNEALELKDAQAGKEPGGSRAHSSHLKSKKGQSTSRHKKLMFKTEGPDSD
Outline: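 Human colon HCT116 cells with an inducible p53 beta-lactamase reporter are exposed to test chemicals for 16 h at 37C. Reporter induction is read as the 460/530 nm emission ratio after CCF4-AM loading, normalized to DMSO.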

SMILES | outcome | AC50
CNC(=O)C[C@@H](N)C(=O)N[C@@H](C(=O)N[C@@H]1C(=O)N2[C@@H]1SC(C)(C)[C@@H]2C(=O)O)c1ccc(O)cc1 | inactive | –
N=C(N)N | inactive | –
Cn1cc(S(C)=O)c(=O)c2ccc(F)cc21 (stereo unspecified) | inactive | –
COc1cc([C@H]2Oc3cc([C@H]4Oc5cc(O)cc(O)c5C(=O)[C@@H]4O)ccc3O[C@@H]2CO)ccc1O | – | 86.2 µM (active)
CCCCCCCN | inactive | –
NC/C=C/C(=O)O | inactive | –
O=C(O)c1ccc(NC2OC[C@@H](O)[C@H](O)[C@H]2O)cc1 (stereo partly specified) | inactive | –
O=[N+]([O-])c1ccc(/C=N\O)o1 | inactive | –
CN(C)CCc1c[nH]c2ccc(Cn3cncn3)cc12 | inactive | –
C[N+](C)(C)CCCCCCCCCC[N+](C)(C)C | inactive | –
CCCCOC(=O)CO | inactive | –
CCC(C)(C)OC(=O)N[C@@H](Cc1c[nH]c2ccccc12)C(=O)N[C@@H](CCSC)C(=O)N[C@@H](CC(=O)O)C(=O)N[C@@H](Cc1ccccc1)C(N)=O | inactive | –
CCN(CC)CCNC(=O)c1cc(Br)c(N)cc1OC | inactive | –
O=C(O)c1cc(=O)c2ccccc2o1 | inactive | –
O=c1[nH]cnc2nc[nH]c12 | inactive | –
